Screening data as filed in PubChem.
FLuc inh: inhibitors of firefly luciferase; 2.2% of 72,000 active; P08659; purified firefly luciferase, luminescence, 8 min; Potency, µM (titrated, usually from 57.1 µM), usual class: inhibitors; active = well fitted inhibition curve with a large enough effect; inconclusive = small, poorly fitted or top-dose-only effect; note: nearly all actives have a fitted effect of over 40% in size
Target sequence (P08659 whole entry, looked up): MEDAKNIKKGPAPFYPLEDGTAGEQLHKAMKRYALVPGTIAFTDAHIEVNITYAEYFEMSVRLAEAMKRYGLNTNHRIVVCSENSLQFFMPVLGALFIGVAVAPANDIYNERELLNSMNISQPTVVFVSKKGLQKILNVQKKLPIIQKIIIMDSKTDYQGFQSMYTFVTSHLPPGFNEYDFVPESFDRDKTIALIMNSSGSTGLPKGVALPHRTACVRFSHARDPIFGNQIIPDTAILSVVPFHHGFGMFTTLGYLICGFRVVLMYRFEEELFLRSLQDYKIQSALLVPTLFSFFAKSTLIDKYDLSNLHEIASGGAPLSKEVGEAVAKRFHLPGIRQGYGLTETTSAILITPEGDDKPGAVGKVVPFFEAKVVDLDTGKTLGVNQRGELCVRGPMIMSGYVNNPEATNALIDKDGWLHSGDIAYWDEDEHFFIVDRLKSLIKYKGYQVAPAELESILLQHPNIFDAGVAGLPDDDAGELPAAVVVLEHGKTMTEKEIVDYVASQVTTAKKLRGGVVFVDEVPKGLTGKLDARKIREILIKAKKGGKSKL
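Substrate buffer containing 10 uM ATP (pH 7.2 imidazole, Mg2+, KCl, detergent, BSA) is dispensed, compound pinned in, then luciferase/luciferin detector mix added. After 8 min at ambient temperature, light output is measured.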
Bst PK mod: modulators of Bacillus stearothermophilus pyruvate kinase; AID 361; Potency, µM; purified pyruvate kinase, luminescence ATP production; ribose 5-phosphate activator present at AC10; 1.2% of 51,000 active; in the data active = potency below about 11 µM; inconclusive = mostly about 12 µM to 25 µM;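 the screen sought inhibitors and activators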
Numbers stand for hits; [ ] = remark or other dose. Shown are actives, neighbours in structure and some others; about 2.5% of the full set was active somewhere.

For c1cc(-c2nnc(-c3ccncc3)o2)ccn1 the results were FLuc inh inactive.
Screening C=CCn1c(C(C)NC(=O)C(C)(C)C)nc2ccccc21 (stereo not given) returned FLuc inh inactive and Bst PK mod inactive.
Screening O=C(O)c1ccncc1.O=C(O)c1ccncc1.[NH2-].[NH2-].[Pt] returned FLuc inh inactive[11.4 µM].
Screening CC[C@@H]1CN2CCc3cc(OC)c(OC)cc3[C@H]2C[C@@H]1C[C@@H]1NCCc2cc(OC)c(OC)cc21 returned FLuc inh inactive.
`CC(C)(CC(=O)Nc1ccccc1)C(=O)O` gave FLuc inh inactive[11.4 µM].
Screening COC(=O)C/C=C\[C@@H](C)[C@@H](/C=N\OC[C@@H](O)COCc1ccco1)OC returned FLuc inh inactive[11.4 µM].
`CCOc1ccc(NC(=O)c2cnsn2)cc1` gave FLuc inh 16µM and Bst PK mod inconclusive.
Screening COc1ccc2cnn(Cc3ccccc3)c(=O)c2c1OC returned FLuc inh inactive and Bst PK mod inconclusive.
For c1ccc2nc(-c3nc4ccccc4[nH]3)ccc2c1 the results were FLuc inh 0.79µM and Bst PK mod 0.54.
Screening CCn1c(/N=C/c2c[nH]c3ccccc23)nc2ccccc21 returned FLuc inh 3.98µM and Bst PK mod 2.69.
Screening CCOc1ccc(NC(=O)c2cccnc2C(=O)O)cc1 returned FLuc inh inactive.
CC(C)(C)N1C(=O)[C@H]2[C@@H]3[C@H](O)[C@H](O)CC(=O)[C@H]3CC[C@H]2C1=O was read as FLuc inh inactive[11.4 µM].
`COc1cc2c3cc1Oc1cc(ccc1O)C[C@@H]1c4c(cc(OC)c(O)c4Oc4ccc(cc4)C[C@H]3[N+](C)(C)CC2)CC[N+]1(C)C` gave FLuc inh inactive[11.4 µM].
For O=C(Nc1ccccc1)N1CCn2c1nc1ccccc12 the results were FLuc inh inactive and Bst PK mod 9.7.
O=C(O)[C@@H]1[C@@H](C(=O)Nc2ncccn2)[C@@H]2C=C[C@@H]1O2 was read as FLuc inh inactive[11.4 µM].
Screening O=C(O)NCC1CCCCC1 (tested in a mixture with another compound) returned FLuc inh inactive[11.4 µM].
Screening COC(=O)c1[nH]c2cc(OC)c(OC)cc2c1NC(=O)c1cccc(OC)c1 returned FLuc inh 7.94µM and Bst PK mod inactive.
`Nc1ncnc2c1ncn2[C@@H]1O[C@@H](C(=O)NC2CC2)[C@H](O)[C@@H]1O` gave FLuc inh inactive.
Nc1nc(N)c(N=Nc2ccc(C(=O)O)c(O)c2)c(N)n1 was read as FLuc inh inactive[11.4 µM].
For Cc1nc2cc(Cl)ccc2n1CCO the results were FLuc inh inactive and Bst PK mod inactive.
`c1ccc2[nH]c(-c3cscn3)nc2c1` gave FLuc inh inactive and Bst PK mod inactive.
Screening CSc1nc2ccc(NC(=O)C3CCCO3)cc2s1 (stereo not given) returned FLuc inh 25.1µM and Bst PK mod inactive.
CN1C(=O)CSc2ccc(NC(=O)N3CCc4ccccc43)cc21 was read as FLuc inh 12.6µM and Bst PK mod 8.22.
`CC(C)COc1ccc(-c2nnc(-c3ccncc3)o2)cc1` gave FLuc inh inactive and Bst PK mod 2.32.
CN1CCN(c2ncc3nc(CCc4ccccc4)c(=O)n(C4CC4)c3n2)CC1 was read as FLuc inh inactive[11.4 µM].
For Oc1c(C=Nc2cccnc2)sc2ccccc12 the results were FLuc inh 12.6µM and Bst PK mod 11.4.
Screening Cc1ccccc1-c1nc(Nc2ccncc2)c2ccccc2n1 returned FLuc inh inactive[2.29 µM].
`O[C@H]([C@H](O)[C@@H](O)c1nc2ccccc2[nH]1)[C@@H](O)c1nc2ccccc2[nH]1` gave FLuc inh inactive[11.4 µM].
CCCC(=O)Nc1ccc2oc(-c3cccnc3)nc2c1 was read as FLuc inh inactive.
`O=C1CC(c2ccccc2)Cc2nc(NCc3ccco3)ncc21` (stereo not given) gave FLuc inh 3.16µM and Bst PK mod 5.17.
Screening CCCCOc1ccc(-c2nnc(N)s2)cc1 returned FLuc inh inactive and Bst PK mod inactive.
CCCCOc1[nH]c2nc(-c3ccco3)n(Cc3ccco3)c(=N)c2c1C#N was read as FLuc inh inactive and Bst PK mod 11.
Screening Fc1ccc(-c2nc3n(n2)Cc2ccccc2-3)cc1 returned FLuc inh 3.98µM and Bst PK mod 2.51.
For CO[C@H]1COC(=O)[C@@H](CCSC)NC(=O)C/C=C\[C@@H](C)COC(=O)[C@@H](OCc2ccccc2)/C=C\[C@@H]1C the results were FLuc inh inactive[11.4 µM].
For COC(=O)CCC(=O)c1oc2ccc(Br)cc2c1N the results were FLuc inh 13µM.
`O=C(Nc1cnn(C23CC4CC(CC(C4)C2)C3)c1)c1cnn2cccnc12` gave FLuc inh 2.51µM and Bst PK mod inconclusive.
`CC(C)=CCC/C(C)=C/CO/N=C1/[C@H]2O[C@@H]2[C@@H](O)[C@H]2[C@H]1CCn1c(=O)n(-c3ccccc3)c(=O)n12` gave FLuc inh inactive[11.4 µM].
Screening CN(C)c1ccc(C2=NOC(CN3C(=O)c4ccccc4S3(=O)=O)C2)cc1 (stereo not given) returned FLuc inh 15.8µM.
O=C(CCN1CCCCC1)c1csc2ccccc12 was read as FLuc inh inactive[11.4 µM].
C[C@H](CCC(=O)O)[C@H]1CC[C@@H]2[C@@H]3CC[C@H]4C[C@@H](O)CC[C@@]4(C)[C@@H]3C[C@H](O)[C@@]21C was read as FLuc inh inactive[11.4 µM].
`Cc1c(Cl)c(S(N)(=O)=O)cc2c1=NC=NS=2(=O)O` gave FLuc inh inactive[11.4 µM].
Screening COc1ccc(COC(=O)N/N=C2/C[C@@H](O)[C@@H](O)[C@@H]3[C@@H]4C(=O)N(Cc5ccc6c(c5)OCO6)C(=O)[C@H]4CC[C@H]23)cc1 returned FLuc inh inactive[11.4 µM].
O=c1c2ccccc2ncn1Cc1nc2ccccc2s1 was read as FLuc inh inactive and Bst PK mod inactive.
Screening COc1ccc(OC)c(-n2cnc3cc(C(=O)O)ccc32)c1 returned FLuc inh inactive and Bst PK mod inactive.
O=c1c2ccccc2cnn1-c1nc2ccccc2s1 was read as FLuc inh 0.159µM and Bst PK mod 0.163.
Screening CCN(CC)c1ccc(-c2nn3c(-c4cccnc4)nnc3s2)cc1 returned FLuc inh inactive and Bst PK mod 5.23.
Screening CCCc1cc(COC)c(C#N)c(=O)[nH]1 returned FLuc inh inactive[11.4 µM].
For O=C1CCC(c2ccccc2)=NN1c1nc2ccccc2s1 the results were FLuc inh inactive[11.4 µM].
COC(=O)c1c(NC(=O)c2ccoc2C)sc2c1CCC2 was read as FLuc inh inactive and Bst PK mod inactive.
CC(C)CNS(=O)(=O)c1ccc(CCC(=O)N2CCN(Cc3ccc4c(c3)OCO4)CC2)cc1 was read as FLuc inh inactive and Bst PK mod 2.83.
COC(=O)c1cccc(NC(=O)NC2CCCN2S(=O)(=O)c2ccc(Cl)cc2)c1 (stereo not given) was read as FLuc inh inactive and Bst PK mod 9.5.
For CCCC(=O)Nc1sc2c(c1C#N)CCCC2 the results were FLuc inh inactive and Bst PK mod inactive.
FC(F)(F)c1cccc(OCCOCCn2cncn2)c1 was read as FLuc inh inactive and Bst PK mod inactive.
c1ccc(-c2noc(C34CC5CC(CC(C5)C3)C4)n2)nc1 was read as FLuc inh 16µM.
`COc1cccc(-c2ccc3ncnc(NCc4cnc(C)cn4)c3c2)c1` gave FLuc inh inactive[2.29 µM].
Screening c1ccc(CSc2nnc(-c3ccco3)n2Cc2ccco2)cc1 returned FLuc inh inactive and Bst PK mod inactive.
